Activity calls are given as the source filed them.

The text below walks through data of PubChem BioAssay.

The subject of test [1] is PRMT1 (protein arginine N-methyltransferase 1). Briefly: PRMT1 binders on small-molecule microarrays, primary screen, biochemical, small-molecule microarray, 635 nm fluorescence (AID 1088).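 Note: binding of Prmt1 protein to compounds spotted on small-molecule microarray slides.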 The conditions noted are these: small-molecule microarray binding, higher = more signal.
Test [2] in a line: yeast growth modulation, basal conditions, primary screen, YJM789 clinical isolate, OD600, 24 h (AID 1089).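 Note: growth of clinical yeast isolate S. cerevisiae YJM 789 seeded 1000 cells per well; test concentration not given here.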 The conditions noted are these: S. cerevisiae YJM789 growth, higher = more signal, called active from +8 up or from −8 down.
A short description of test [3]: fission yeast growth modulation, primary screen, strain 972, OD600, 24 h, no modulator (AID 1090).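 Note: basal condition with compound alone and no growth modifier present; test concentration not given here.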 The conditions noted are these: S. pombe 972 growth, higher = more signal, called active from +8 up or from −8 down.
The nature of test [4]: S. cerevisiae growth modulation with rapamycin, primary screen, strain BY4716, OD600, 96 h (AID 1091). Note: test concentration not given here. The conditions noted are these: higher = more signal, called active from +8 up or from −8 down.
Test [5] concerns the target Torsin-1A-interacting protein 2 (Homo sapiens) (UniProt Q8NFQ8). Briefly: LULL1 binders on small-molecule microarray, primary screen, cell lysate, human LULL1 lysate, 635/667 nm fluorescence (AID 1092).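 Note: probe is lysate of COS7 cells overexpressing human LULL1; score merges per-feature 667 nm fluorescence with signal-to-noise.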 The conditions noted are these: hLULL1 lysate binding, 635 nm fluorescence, higher = more signal.
The nature of test [6]: E. coli growth modulation, two-sided OD650, primary screen, E. coli filamentation project, strain DRC41, 24 h (AID 1093).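 Note: MC1000 strain lacking acrAB efflux and sulA so SOS filamentation is blocked; test concentration not given here.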 The conditions noted are these: OD650, 24 h, higher = more signal, called active from +8 up or from −8 down.
A short description of test [7]: small-molecule microarray binders of probe aLefty2, primary screen, biochemical, biotinylated probe, 635/667 nm fluorescence (AID 1094).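 Note: score merges spot fluorescence near 667 nm with spot signal-to-noise ratio.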 The conditions noted are these: higher = more signal.
Test [8] has as its system Noggin (protein binding on small-molecule microarray). The test can be described thus: Noggin binders on small-molecule microarray, primary screen, biochemical, 635/667 nm fluorescence (AID 1095).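 Note: score merges 667 nm feature fluorescence with signal to noise over triplicate slides.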 The conditions noted are these: 635 nm fluorescence, higher = more signal.
The target of test [9] is Neurogenic locus notch homolog protein 3 (Homo sapiens) (UniProt Q9UM47). Briefly: NOTCH3 binders on small-molecule microarray, primary screen, biochemical, 635/667 nm fluorescence (AID 1096). The conditions noted are these: NOTCH3 binding, 635 nm fluorescence, higher = more signal.
Neurogenic locus notch homolog protein 3 (Homo sapiens), sequence (Q9UM47 whole entry, looked up): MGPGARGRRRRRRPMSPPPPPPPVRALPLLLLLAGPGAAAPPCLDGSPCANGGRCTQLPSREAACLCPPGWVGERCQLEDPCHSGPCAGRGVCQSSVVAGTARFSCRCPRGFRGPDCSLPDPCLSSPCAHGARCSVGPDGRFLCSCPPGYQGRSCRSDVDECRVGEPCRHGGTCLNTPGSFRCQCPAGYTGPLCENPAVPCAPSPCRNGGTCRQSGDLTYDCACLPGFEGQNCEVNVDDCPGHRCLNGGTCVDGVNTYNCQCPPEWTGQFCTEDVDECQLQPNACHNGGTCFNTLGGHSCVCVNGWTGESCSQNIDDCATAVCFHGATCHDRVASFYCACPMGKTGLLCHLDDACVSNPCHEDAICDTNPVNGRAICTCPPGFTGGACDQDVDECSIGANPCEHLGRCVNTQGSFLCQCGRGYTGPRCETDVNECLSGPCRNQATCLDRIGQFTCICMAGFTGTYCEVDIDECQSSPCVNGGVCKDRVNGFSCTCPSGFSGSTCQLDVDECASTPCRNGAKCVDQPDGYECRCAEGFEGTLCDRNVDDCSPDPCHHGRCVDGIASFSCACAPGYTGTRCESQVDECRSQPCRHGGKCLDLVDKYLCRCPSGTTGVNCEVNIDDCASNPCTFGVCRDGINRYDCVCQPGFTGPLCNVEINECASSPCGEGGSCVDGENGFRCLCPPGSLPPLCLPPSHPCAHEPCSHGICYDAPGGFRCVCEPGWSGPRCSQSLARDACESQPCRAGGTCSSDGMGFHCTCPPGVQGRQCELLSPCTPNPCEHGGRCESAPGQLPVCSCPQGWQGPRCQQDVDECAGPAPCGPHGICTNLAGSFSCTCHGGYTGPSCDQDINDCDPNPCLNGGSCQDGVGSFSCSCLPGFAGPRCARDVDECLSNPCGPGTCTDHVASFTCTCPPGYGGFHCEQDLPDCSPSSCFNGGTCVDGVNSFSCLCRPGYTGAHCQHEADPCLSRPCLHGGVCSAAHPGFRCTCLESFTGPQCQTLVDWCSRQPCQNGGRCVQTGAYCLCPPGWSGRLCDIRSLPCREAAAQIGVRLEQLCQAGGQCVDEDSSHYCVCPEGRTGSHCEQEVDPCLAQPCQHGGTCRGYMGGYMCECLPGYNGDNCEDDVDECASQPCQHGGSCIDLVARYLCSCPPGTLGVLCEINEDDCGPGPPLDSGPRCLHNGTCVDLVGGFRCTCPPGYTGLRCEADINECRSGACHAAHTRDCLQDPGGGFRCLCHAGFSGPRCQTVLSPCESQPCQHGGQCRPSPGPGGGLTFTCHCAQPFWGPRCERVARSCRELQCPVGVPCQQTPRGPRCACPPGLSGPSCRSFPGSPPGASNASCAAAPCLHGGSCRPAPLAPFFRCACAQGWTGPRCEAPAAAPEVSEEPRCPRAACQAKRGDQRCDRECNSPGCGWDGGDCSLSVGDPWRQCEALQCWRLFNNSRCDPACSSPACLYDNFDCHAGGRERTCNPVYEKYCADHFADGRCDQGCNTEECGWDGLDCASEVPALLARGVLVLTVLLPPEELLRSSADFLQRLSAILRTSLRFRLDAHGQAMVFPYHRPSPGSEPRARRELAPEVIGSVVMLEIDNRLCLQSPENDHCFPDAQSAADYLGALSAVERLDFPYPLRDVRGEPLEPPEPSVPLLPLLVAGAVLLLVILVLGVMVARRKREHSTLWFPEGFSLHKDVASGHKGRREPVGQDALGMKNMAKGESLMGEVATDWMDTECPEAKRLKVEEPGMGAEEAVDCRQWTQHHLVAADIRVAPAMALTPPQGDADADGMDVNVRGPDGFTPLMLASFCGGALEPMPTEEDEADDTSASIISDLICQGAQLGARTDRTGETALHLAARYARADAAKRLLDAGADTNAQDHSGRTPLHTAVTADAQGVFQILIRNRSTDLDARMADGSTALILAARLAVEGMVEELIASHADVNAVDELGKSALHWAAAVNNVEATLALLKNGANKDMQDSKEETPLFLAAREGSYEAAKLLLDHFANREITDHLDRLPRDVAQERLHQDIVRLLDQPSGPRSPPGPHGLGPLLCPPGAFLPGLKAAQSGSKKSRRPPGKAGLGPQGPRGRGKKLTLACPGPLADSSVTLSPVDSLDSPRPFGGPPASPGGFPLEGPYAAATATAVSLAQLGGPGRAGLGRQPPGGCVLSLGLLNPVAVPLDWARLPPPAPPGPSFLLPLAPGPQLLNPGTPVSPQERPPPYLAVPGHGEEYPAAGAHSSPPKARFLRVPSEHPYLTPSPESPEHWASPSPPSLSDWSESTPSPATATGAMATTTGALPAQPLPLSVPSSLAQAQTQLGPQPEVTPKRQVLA
A short description of test [10]: small-molecule microarray binders of probe aEGFR, primary screen, biochemical, biotinylated probe, 635/667 nm fluorescence (AID 1097).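 Note: probe is a biotinylated anti-EGFR antibody binding compounds printed on slides; score combines fluorescence near 667 nm and signal to noise of each spot.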 The conditions noted are these: higher = more signal.
The test system of test [11] is Plasmodium falciparum Sir2 (PF13_0152, Sir2A). The test can be described thus: pfSir2 binders on small-molecule microarrays, primary screen, biochemical, small-molecule microarray, 635 nm fluorescence (AID 1098).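 Note: score merges spot fluorescence intensity with its signal-to-noise ratio.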 The conditions noted are these: small-molecule microarray binding, fluorescence 635 nm; higher = more signal.
The nature of test [12]: small-molecule microarray binders of probe aDKK1, primary screen, biochemical, biotinylated probe, 635/667 nm fluorescence (AID 1099).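 Note: score merges 667nm spot fluorescence with signal to noise across triplicate slides; reference of the scale not given here.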 The conditions noted are these: higher = more signal.
Test [13] can be described thus: small-molecule microarray binders of probe aCHRDL2, primary screen, biochemical, biotinylated probe, 635/667 nm fluorescence (AID 1100). The conditions noted are these: higher = more signal.
Test [14] in a line: splicing luciferase reporter signal modulators, primary screen, spliceosome inhibition project, cell-based, HEK293, splice +/- reporter (AID 1101).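 Note: HEK293 cells carrying a splicing-competent luciferase reporter gene; test concentration not given here.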 The conditions noted are these: luminescence, 24 h, higher = more signal, called active from +8 up or from −8 down. Background: A reporter such as luciferase makes a cellular process visible.
In test [15] the target is Fibroblast growth factor 10 (Homo sapiens) (UniProt O15520). The test can be described thus: FGF10 binders on small-molecule microarrays, primary screen, biochemical, small-molecule microarray, 635 nm fluorescence (AID 1102). The conditions noted are these: FGF10 binding, fluorescence 635 nm, higher = more signal.
Fibroblast growth factor 10 (Homo sapiens), sequence (O15520 whole entry, looked up): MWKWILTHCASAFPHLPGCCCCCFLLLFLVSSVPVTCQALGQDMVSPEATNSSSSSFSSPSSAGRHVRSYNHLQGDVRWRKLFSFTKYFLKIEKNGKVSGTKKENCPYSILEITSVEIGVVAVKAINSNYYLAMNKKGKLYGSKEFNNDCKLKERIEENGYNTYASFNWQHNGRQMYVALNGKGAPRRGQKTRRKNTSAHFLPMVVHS
The test system of test [16] is glycogen synthase kinase-3 (GSK3A per assay name; protocol says GSK3B). Briefly: GSK3 binders on small-molecule microarrays, primary screen, biochemical, small-molecule microarray, 635 nm fluorescence, GSK3A (AID 1103). Note: the record names both GSK3A and GSK3B. The conditions noted are these: small-molecule microarray binding, fluorescence 635 nm; higher = more signal.
The target in test [17] is Epidermal growth factor receptor (Homo sapiens) (UniProt P00533). Briefly: EGFR binders on small-molecule microarrays, primary screen, biochemical, small-molecule microarray, 635 nm fluorescence (AID 1104).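 Note: score merges 667 nm emission intensity with spot signal to noise over triplicate slides.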 The conditions noted are these: EGFR binding, higher = more signal.
Epidermal growth factor receptor (Homo sapiens), sequence (P00533 whole entry, looked up): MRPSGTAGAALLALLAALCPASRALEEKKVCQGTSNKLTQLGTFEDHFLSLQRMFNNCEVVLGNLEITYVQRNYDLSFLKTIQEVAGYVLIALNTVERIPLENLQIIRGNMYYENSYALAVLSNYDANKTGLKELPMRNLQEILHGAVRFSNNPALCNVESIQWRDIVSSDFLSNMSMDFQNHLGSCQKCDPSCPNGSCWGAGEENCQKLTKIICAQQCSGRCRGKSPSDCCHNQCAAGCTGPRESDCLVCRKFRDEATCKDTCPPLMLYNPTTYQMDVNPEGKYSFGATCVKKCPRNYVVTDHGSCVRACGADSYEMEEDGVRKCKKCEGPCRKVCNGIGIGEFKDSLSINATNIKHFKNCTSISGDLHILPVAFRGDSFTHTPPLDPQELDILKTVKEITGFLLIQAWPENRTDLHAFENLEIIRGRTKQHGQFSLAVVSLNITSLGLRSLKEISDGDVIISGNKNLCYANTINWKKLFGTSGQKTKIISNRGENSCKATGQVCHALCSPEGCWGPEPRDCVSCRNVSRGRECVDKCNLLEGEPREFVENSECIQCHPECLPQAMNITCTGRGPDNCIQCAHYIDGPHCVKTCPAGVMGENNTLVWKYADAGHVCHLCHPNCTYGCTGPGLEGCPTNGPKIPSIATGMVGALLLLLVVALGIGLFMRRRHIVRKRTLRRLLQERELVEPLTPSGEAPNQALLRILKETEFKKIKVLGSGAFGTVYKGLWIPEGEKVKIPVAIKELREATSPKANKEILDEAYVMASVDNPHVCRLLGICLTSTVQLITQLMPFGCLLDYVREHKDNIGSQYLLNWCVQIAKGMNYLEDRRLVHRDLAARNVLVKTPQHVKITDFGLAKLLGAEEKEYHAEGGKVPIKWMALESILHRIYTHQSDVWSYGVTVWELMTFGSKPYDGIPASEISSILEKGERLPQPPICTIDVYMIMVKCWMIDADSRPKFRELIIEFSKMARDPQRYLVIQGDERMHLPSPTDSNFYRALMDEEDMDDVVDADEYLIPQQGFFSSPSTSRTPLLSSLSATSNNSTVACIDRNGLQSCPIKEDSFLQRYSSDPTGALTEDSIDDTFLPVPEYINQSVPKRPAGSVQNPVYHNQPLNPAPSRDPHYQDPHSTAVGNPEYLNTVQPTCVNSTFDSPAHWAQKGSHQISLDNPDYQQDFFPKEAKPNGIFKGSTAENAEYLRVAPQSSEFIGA
Test [18] has as its target Follistatin-related protein 3 (Homo sapiens) (UniProt O95633). Briefly: FSTL3 binders on small-molecule microarrays, primary screen, biochemical, small-molecule microarray, 635 nm fluorescence (AID 1105).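 Note: score merges emission near 667 nm and signal to noise per printed spot across three slides.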 The conditions noted are these: FSTL3 binding, higher = more signal.
In test [19] the target is Dickkopf-related protein 1 (Homo sapiens) (UniProt O94907). The test can be described thus: DKK1 binders on small-molecule microarrays, primary screen, biochemical, small-molecule microarray, 635 nm fluorescence scan (AID 1106).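 Note: score merges emission near 667 nm with signal to noise over three replicate slides.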 The conditions noted are these: DKK1 binding, higher = more signal.
Dickkopf-related protein 1 (Homo sapiens), sequence (O94907 whole entry, looked up): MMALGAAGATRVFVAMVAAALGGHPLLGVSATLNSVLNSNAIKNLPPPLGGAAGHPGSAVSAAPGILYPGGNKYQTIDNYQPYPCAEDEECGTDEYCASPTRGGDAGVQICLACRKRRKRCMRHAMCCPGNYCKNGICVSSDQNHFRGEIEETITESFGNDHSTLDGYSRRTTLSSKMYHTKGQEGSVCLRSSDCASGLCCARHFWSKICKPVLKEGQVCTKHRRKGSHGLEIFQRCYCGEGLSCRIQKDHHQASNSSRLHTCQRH
The test system of test [20] is Inhibin beta A chain (activin A). The test can be described thus: INHBA (activin A) binders on microarrays, primary screen, biochemical, small-molecule microarray, 635 nm fluorescence scan (AID 1107).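 Note: mouse activin A protein probed at 4.33 µg/mL on printed slides; score merges bound-protein fluorescence near 667 nm with spot signal-to-noise.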 The conditions noted are these: small-molecule microarray binding, higher = more signal.

Torsin-1A-interacting protein 2 (Homo sapiens), sequence (Q8NFQ8 whole entry, looked up): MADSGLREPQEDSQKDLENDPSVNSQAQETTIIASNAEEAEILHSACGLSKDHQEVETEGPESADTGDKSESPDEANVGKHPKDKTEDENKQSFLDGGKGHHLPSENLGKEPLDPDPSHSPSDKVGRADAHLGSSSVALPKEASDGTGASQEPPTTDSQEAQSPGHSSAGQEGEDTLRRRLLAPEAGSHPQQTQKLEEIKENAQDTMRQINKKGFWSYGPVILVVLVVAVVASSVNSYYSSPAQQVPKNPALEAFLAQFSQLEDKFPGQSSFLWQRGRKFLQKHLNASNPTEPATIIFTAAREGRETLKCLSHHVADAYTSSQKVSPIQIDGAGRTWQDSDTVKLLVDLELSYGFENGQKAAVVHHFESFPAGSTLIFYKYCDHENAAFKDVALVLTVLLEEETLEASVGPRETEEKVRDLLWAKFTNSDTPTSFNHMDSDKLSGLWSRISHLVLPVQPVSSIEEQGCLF
Follistatin-related protein 3 (Homo sapiens), sequence (O95633 whole entry, looked up): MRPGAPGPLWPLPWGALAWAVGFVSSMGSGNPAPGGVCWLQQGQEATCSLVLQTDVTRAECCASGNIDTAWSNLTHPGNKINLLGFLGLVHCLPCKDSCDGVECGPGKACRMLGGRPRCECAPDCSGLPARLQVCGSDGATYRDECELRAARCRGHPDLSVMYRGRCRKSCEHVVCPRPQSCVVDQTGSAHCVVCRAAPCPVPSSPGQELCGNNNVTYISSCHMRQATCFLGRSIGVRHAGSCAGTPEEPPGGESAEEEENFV

With `C[C@]1(C(=O)NCCN2CCOCC2)c2ccccc2C(=O)N(Cc2ccc(OC(F)(F)F)cc2)[C@H]1c1ccc(CO)cc1`, the composite z-score in test [1] is 0.562; in [5], 1.82; in test [7], -0.0823; in test [8], 0.557; in [9] it was 0.164; in test [10] it was -0.213. Also, the composite z-score in test [11] was 0.654; in [12], -0.103; in test [13] it was 0.604; in test [15] it was -0.564; in test [16], -0.254; in [17], -1.39. The values for the composite z-score in [18], in [19] and in [20] were -0.381, -1.33 and -0.017, respectively. Moreover, the z-score in test [2] was -0.15 (inactive); in [3], -0.859 (inactive); in [4], -0.854 (inactive); in test [6], 0.365 (inactive); in test [14] it was 0.396 (inactive).

Turning to `COC(=O)c1c(CC[C@@H](CO)NC(=O)N[C@H](Cn2cc(-c3ccccc3C)nn2)C(C)C)oc(C(C)=O)c1C(=O)OC`, the composite z-score in test [1] was -0.469; in test [5] it was -0.351; in test [7], -0.29; in [8], -0.0001; in test [9], -0.465; in [10], -0.218. Besides, the composite z-score was 0.404 in [11]; -0.177 in test [12]; -0.076 in test [13]; 0.289 in test [15]; -0.79 in test [16]; -0.937 in test [17]. In addition, the composite z-score is -0.806 in test [18], -0.482 in test [19] and -0.252 in test [20]. Moreover, the z-score in test [2] was -0.147 (inactive); in [3], -0.644 (inactive); in test [4] it was 0.467 (inactive); in test [6], 0.537 (inactive); in test [14] it was -1.71 (inactive).

For the molecule `CC1CC/C=C\[C@H]2OC34C=CCN(CCN5CCOCC5)C(=O)[C@H]3N(CCO)C(=O)[C@@H]4C2C(=O)O1` (stereo not given in full), the composite z-score in test [1] was -0.623; in [5], -0.144; in test [7], -0.103; in [8], -0.982; in test [9] it was -0.43; in test [10], -0.196. Moreover, the composite z-score in test [11] was -0.778; in [12] it was -0.31; in test [13], 0.293; in test [15], -0.992; in [16], -0.831; in test [17], -0.707. Moreover, the composite z-score is -0.781 in test [18], -0.137 in test [19] and 0.761 in test [20]. The z-score in test [2] is -0.962 (inactive); in test [3] it was 0.0701 (inactive); in test [4], 0.005 (inactive); in [6], 1.25 (inactive); in test [14], -0.81 (inactive).

In the case of `O=C1C[C@]2(c3ccc([N+](=O)[O-])cc3)C(=O)N(Cc3ccccc3)c3cc(CO)ccc3[C@H]2N1CC12CC3CC(CC(C3)C1)C2`, the composite z-score in test [1] was -0.404; in [5] it was 0.258; in test [7] it was -0.477; in [8], -1.43; in test [9], -1.94; in test [10], 0.0645. In addition, the composite z-score in test [11] is -1.44; in test [12], 1.03; in [13], 0.259; in test [15], -0.36; in test [16], -0.855; in test [17], -0.478. Moreover, the composite z-score was -0.791 in test [18], -0.852 in test [19] and -0.544 in test [20]. In addition, the z-score was -0.251 (inactive) in [2]; 0.418 (inactive) in test [3]; -1.23 (inactive) in test [4]; 0.64 (inactive) in test [6]; 1.39 (inactive) in test [14].

In the case of `C=C(/C(=C/C[C@@H](OC(=O)c1ccncc1)c1ccccc1OCCO)c1cc(C(=O)OC)ccc1OC)C(C)C`, the composite z-score in [1] is 1.56; in test [5] it was 3.07; in test [7], -0.0155; in test [8], 0.88; in [9], 1.01; in test [10], -0.0353. The composite z-score was 1.04 in test [11]; -0.223 in test [12]; -0.151 in [13]; 1.12 in [15]; 0.759 in test [16]; 0.228 in test [17]. Besides, the composite z-score in test [18] came to 0.467; in test [19] it was 0.328; in test [20], 0.787. The z-score in test [2] was 0.381 (inactive); in test [3], -0.633 (inactive); in test [4], -0.338 (inactive); in test [6], 0.616 (inactive); in test [14], -1.25 (inactive).
